Cav3 T inh: Cav3.2 calcium influx blockers – cell-based, Fluo-4 calcium fluorescence, FDSS, MLSMR library, primary screen; Cav3.2-expressing cells; active compounds read low; B-score at 10 µM; 100,000 tested, 4% active; AID 449739, 2010;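 active = single-dose well whose peak fluorescence ratio is a statistical outlier from its plate by either plate-standardised score or position-corrected B-score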
Pyk2 oligo antag: antagonists of Pyk2 self-association, primary screen, Q293 cells, FERM NanoBiT luminescence, HTS | 99,000 tested, 0.83% active | AID 1347419, 2020 | active compounds read low | z-score (the deposit names both 25 µM and 10 µM);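 active = Z-score of -3 or lower, scaled per plate to the spread of control and sample wells; inactive = z-score above -3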;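 also: negative z-score means lost luminescence so less FERM oligomerization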
Target sequence (Q14289 whole entry, looked up): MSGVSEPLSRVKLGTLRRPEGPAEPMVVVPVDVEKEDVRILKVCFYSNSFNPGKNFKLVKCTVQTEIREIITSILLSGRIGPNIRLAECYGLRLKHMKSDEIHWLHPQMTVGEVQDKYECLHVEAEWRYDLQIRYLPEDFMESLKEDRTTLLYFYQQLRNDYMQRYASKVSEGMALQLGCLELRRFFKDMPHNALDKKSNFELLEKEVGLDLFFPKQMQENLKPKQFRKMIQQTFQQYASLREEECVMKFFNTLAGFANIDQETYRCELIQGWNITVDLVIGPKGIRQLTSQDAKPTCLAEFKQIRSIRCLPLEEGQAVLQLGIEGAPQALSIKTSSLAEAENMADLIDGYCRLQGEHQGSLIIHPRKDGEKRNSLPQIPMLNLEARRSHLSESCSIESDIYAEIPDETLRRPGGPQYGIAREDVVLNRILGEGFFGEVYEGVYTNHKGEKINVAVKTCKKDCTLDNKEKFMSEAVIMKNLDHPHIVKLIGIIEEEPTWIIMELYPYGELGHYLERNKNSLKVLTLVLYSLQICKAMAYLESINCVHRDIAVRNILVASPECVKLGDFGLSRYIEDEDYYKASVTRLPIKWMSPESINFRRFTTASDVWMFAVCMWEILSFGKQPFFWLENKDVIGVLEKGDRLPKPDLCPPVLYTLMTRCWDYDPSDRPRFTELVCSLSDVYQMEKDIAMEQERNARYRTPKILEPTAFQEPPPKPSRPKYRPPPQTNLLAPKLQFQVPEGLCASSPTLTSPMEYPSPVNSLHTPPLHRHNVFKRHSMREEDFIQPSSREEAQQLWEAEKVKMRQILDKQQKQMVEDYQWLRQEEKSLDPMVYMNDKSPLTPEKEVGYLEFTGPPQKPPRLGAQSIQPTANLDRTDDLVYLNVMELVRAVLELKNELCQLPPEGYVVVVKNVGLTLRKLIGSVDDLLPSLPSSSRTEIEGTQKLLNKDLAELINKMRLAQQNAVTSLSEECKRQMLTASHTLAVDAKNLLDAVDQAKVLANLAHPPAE
MRP resist rev: reversal of MRP1-mediated doxorubicin resistance, primary screen, H69AR cells, doxorubicin co-treatment. H69AR cells + 2 uM doxorubicin, CellTiter-Glo, 72 h. 85,000 tested, 0.04% active. differential viability (reversal), % at 10 µM;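 active = viability drop by adding the cancer drug above about 55%, with treated viability meeting a 40% cutoff, limit read from the data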;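 also: larger differential means the compound sensitizes cells more to doxorubicin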
CD11b adhes inh: inhibitors of CD11b/CD18 adhesion to fibrinogen, primary screen, K562 cells, luminescence. Integrin beta-2 (Homo sapiens) + Integrin alpha-M (Homo sapiens), P05107+P11215. ATPlite luminescence; Mn2+ added to activate the integrin. inhibition, % at 10 µM. 93,000 tested, 0.54% active. AID 1497, 2009;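 active = primary inhibition of 50% or more at 10 µM, then 40% or more on retest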
CD11b adhes enh: enhancers of CD11b/CD18 adhesion to fibrinogen, primary screen, K562 cells, luminescence | 93,000 tested, 0.07% active | Integrin beta-2 (Homo sapiens) + Integrin alpha-M (Homo sapiens), P05107+P11215 | ATPlite luminescence | activation, % at 10 µM;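 active = 10 µM primary screen giving 50% or more activity, confirmed by 40% or more on retest at that dose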
MRP1 act: H69AR viability gain despite doxorubicin, primary screen, MRP-1 activator project, H69AR cells, CellTiter-Glo. AID 799, 2007. viability rescue. 140,000 tested, 0.61% active. viability increase, % at 10 µM;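 active = viability gain under doxorubicin at or above a set limit, the compound median plus 3 SD, cut at about 4.7% in these data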;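 also: MRP-1 overexpressing cells given doxorubicin 25 µM after compound pretreatment; 18-22 h compound pretreatment then 72 h with doxorubicin before readout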
Of the large screens only hits and unclear results are named; the others gave an inactive call. Most compounds without a hit are left out; they make up all but 4.1% or so of the library.

Cc1ccc(S(=O)(=O)N/N=C/c2cc(Br)c(C)o2)cc1	none (no result: MRP resist rev)
O=C(NCc1ccco1)/C(=C/c1ccco1)NC(=O)c1ccc(Br)o1	none (no result: Cav3 T inh, Pyk2 oligo antag, MRP resist rev)
CC(C)c1nc(N2CCN(C(=O)c3ccccc3)CC2)c(C#N)c2c1COC(C)(C)C2	Cav3 T inh -6.2
CCOC(=O)c1c(CSc2ccccc2)n(C)c2cc(Br)c(OCC(O)CNC(CO)(CO)CO)cc12 (stereo unspecified)	none (no result: Cav3 T inh, Pyk2 oligo antag, MRP resist rev, CD11b adhes inh, CD11b adhes enh)
O=C(c1cccs1)N(Cc1nc2sc3c(c2c(=O)[nH]1)CCCC3)C1CCCC1	none
CC(C)CCNC(=O)C12CN(Cc3ccccc3)CC1C(c1cccc([N+](=O)[O-])c1)=NO2 (stereo unspecified)	Cav3 T inh -4.7 (no result: Pyk2 oligo antag, MRP resist rev, CD11b adhes inh, CD11b adhes enh)
Cc1nnc(-c2cnn(C)c2N)n1Cc1ccccc1	Cav3 T inh -5.12
CC(C)c1nnc(NC(=O)CCC(=O)N2CCN(C3c4ccccc4-c4ccccc43)CC2)s1	none (no result: Cav3 T inh, Pyk2 oligo antag, MRP resist rev)
CCCCC(=O)Nc1ccc(C(=O)NNC(=O)c2ccccc2Br)cc1	none (no result: MRP resist rev, CD11b adhes inh, CD11b adhes enh)
Cc1ccc(NC(=O)CN2C(=O)S/C(=C/c3ccc(-c4cc(C(=O)O)ccc4C)o3)C2=O)cc1C	CD11b adhes enh 61
CCN1C=C(Cc2ccc(F)cc2)C2=C(C1)C(c1ccc(F)cc1)C(C#N)=C(N)O2 (stereo unspecified)	none (no result: MRP resist rev)
Cc1ccc(-c2noc(CCC(=O)N(C)c3ccccc3C)n2)cc1	Cav3 T inh -5.6
O=C(CSc1ncn(-c2ccccc2)n1)Nc1nc2ccccc2s1	none
Cc1nn(Cc2ccccc2)c(C)c1NC(=O)c1cc(-c2ccco2)on1	Cav3 T inh -6.2 (no result: CD11b adhes inh, CD11b adhes enh)
CCN1CCCC1CNC(=O)C(NC(=O)C1CCC(C)CC1)C(C)C (stereo unspecified)	none (no result: Cav3 T inh)
CCNC(=O)CC1C(=O)N(c2ccccc2)C(=O)N1CCc1ccc(OC)c(OC)c1 (stereo unspecified)	none
Cc1ccc(C(=O)NCc2ccco2)cc1Br	none
S=c1[nH]nc(COc2ccc(Cl)cc2)o1	MRP1 act 4.9
CCOC(=O)c1c(NC(C)=O)no[n+]1[O-]	none (no result: CD11b adhes inh, CD11b adhes enh)
Cc1cc(/C=C(\C#N)C(=O)OCC(=O)NC(=O)NC(C)(C)C)c(C)n1CCC(C)C	MRP resist rev 57.1
C=CCOC(=O)C1=C(C)NC(SCC)=C(C#N)C1c1ccc(Cl)cc1 (stereo unspecified)	Cav3 T inh -7.5, Pyk2 oligo antag -3.2
COc1ccc(C(=O)Nc2nc3ccccc3[nH]2)cc1OC	MRP resist rev 64 (no result: CD11b adhes inh, CD11b adhes enh)
Cc1ccc2oc(-c3cccc(NC(=O)/C=C/c4cccc([N+](=O)[O-])c4)c3C)nc2c1	none (no result: Cav3 T inh, Pyk2 oligo antag, MRP resist rev, CD11b adhes inh, CD11b adhes enh)
O=C(Nc1ccc(O)c(-c2nc3ccccc3o2)c1)C1(c2ccc(Br)cc2)CCCC1	none (no result: Cav3 T inh, Pyk2 oligo antag, MRP resist rev)
CC(C)OC(=O)c1c(NS(=O)(=O)c2ccccc2)sc2c1CCCC2	Cav3 T inh -7.99 (no result: CD11b adhes inh, CD11b adhes enh)
CCOC(=O)c1nnn(-c2nonc2N)c1CN(CC)c1ccccc1	Cav3 T inh -4.8
O=C(Nc1cccc2ccccc12)N1CCN(c2ccccc2)CC1	Pyk2 oligo antag -3.8
CN(C)C(=O)C(CCN1CCC(O)(c2ccc(Cl)cc2)CC1)(c1ccccc1)c1ccccc1	Cav3 T inh -4.6 (no result: Pyk2 oligo antag, MRP resist rev, CD11b adhes inh, CD11b adhes enh)
Cc1ccccc1Cn1cc(NC(=O)c2nc3ncccn3n2)cn1	none
C=CCn1c(SCC(=O)N2CC(=O)Nc3ccccc32)nc2scc(-c3cccs3)c2c1=O	Cav3 T inh -7.2
COc1cccc(-n2c(SCC(=O)N3c4ccccc4CC3C)nnc2-c2ccco2)c1 (stereo unspecified)	Cav3 T inh -3.7 (no result: MRP resist rev)
O=C(c1ccc(C#CC2(O)CCCCC2)cc1)N1CCN(Cc2ccccc2)CC1	Cav3 T inh -6.1
COc1ccc(NC(=O)COC(=O)c2c3c(nc4ccccc24)CCCC3)cc1Cl	Pyk2 oligo antag -4.62, MRP1 act 5.3 (no result: MRP resist rev)
CC(C)CCNc1nnnc2c1sc1nc(N3CCOCC3)c3c(c12)CC(C)(C)SC3	Cav3 T inh -4.8
CCCCCOc1ccc(NS(C)(=O)=O)cc1	none (no result: Cav3 T inh)
O=C(Nc1ccncc1)c1ccc2c(c1)C(=O)N(C1CCCCC1)C2=O	CD11b adhes inh 85.8
c1ccc2cc(OCc3nc4ccccc4[nH]3)ccc2c1	Cav3 T inh -5.9 (no result: CD11b adhes inh, CD11b adhes enh)
Cc1ccc(S(=O)(=O)N(CC(=O)NCCSCc2ccco2)c2cc(C)ccc2C)cc1	Cav3 T inh -6.7 (no result: MRP resist rev, CD11b adhes inh, CD11b adhes enh, MRP1 act)
O=C(O)c1nc(-c2ccccc2)n(-c2ccccc2)n1	none (no result: Cav3 T inh, Pyk2 oligo antag, MRP resist rev, CD11b adhes inh, CD11b adhes enh)
CCOC(=O)C1=C(CNCCc2ccc(Cl)cc2)NC(=O)NC1c1ccc2c(c1)OCO2 (stereo unspecified)	Cav3 T inh -4.57
Cc1nn(-c2ccccc2)c2sc(C(=O)N(CC(=O)NC(C)(C)C)Cc3ccco3)cc12	none
CCc1ccc(C(C)NC(=O)c2ccc(F)cc2)cc1 (stereo unspecified)	Cav3 T inh -4.1 (no result: MRP resist rev)
CC(C)C(CCN1C(=O)CCC1=O)C1CCOC(C)(C)C1 (stereo unspecified)	none (no result: CD11b adhes inh, CD11b adhes enh)
Cc1ccc(NC(=O)CC2SC(=O)N(c3ccccc3)C2=O)cc1 (stereo unspecified)	none (no result: CD11b adhes inh, CD11b adhes enh)
COc1ccc(C(c2nnnn2Cc2cccs2)N2CCN(c3ccc(F)cc3)CC2)cc1OC (stereo unspecified)	Pyk2 oligo antag -3.3
CC1CC(C)CN(C(=O)CSc2nnc(-c3ccc(Cl)s3)o2)C1 (stereo unspecified)	Cav3 T inh -3.4 (no result: Pyk2 oligo antag)
Cc1cccc2cc(C#N)c(NCCNS(=O)(=O)c3ccc4c(c3)OCCO4)nc12	Cav3 T inh -4.2
CN1/C(=C\C(=O)Nc2cccnc2)c2ccccc2CC1(C)C	none (no result: Cav3 T inh, CD11b adhes inh, CD11b adhes enh)
COc1ccc(NC(=O)c2cc3n(n2)C(C(F)(F)F)CC(c2ccc4c(c2)OCO4)N3)cc1OC (stereo unspecified)	none (no result: Cav3 T inh, CD11b adhes inh, CD11b adhes enh)
Clc1ccc(SCc2nc3ccccc3[nH]2)cc1	Cav3 T inh -4.5 (no result: MRP resist rev, CD11b adhes inh, CD11b adhes enh)
CN(CCOc1ccc(-c2ccn(S(=O)(=O)c3c(Cl)cccc3Cl)n2)cc1)c1ccccn1	none (no result: MRP resist rev)
Cc1cccc(-c2nsc(SCC(=O)NCc3ccco3)n2)c1	Cav3 T inh -3.9
COc1ccc(NS(=O)(=O)c2c(C)cc(C)cc2C)cc1	Cav3 T inh -6.1
CCCC(C)NC(=O)c1nc(-c2ccccc2)n(-c2ccccc2)n1 (stereo unspecified)	Cav3 T inh -4.9
Cc1ccc2nc(N3CCN(C(=O)c4cccs4)CC3)c(C#N)cc2c1	Cav3 T inh -4.79
Cc1ccc(NC(=O)CS(=O)CC(=O)N(c2ccc(C)cc2)C(C)C(=O)NC2CCCCC2)cc1 (stereo unspecified)	Cav3 T inh -7.3 (no result: CD11b adhes inh, CD11b adhes enh)
CC(C(=O)NC1CCCC1)N(C(=O)CS(=O)CC(=O)Nc1ccc(F)cc1)c1ccc2c(c1)OCCO2 (stereo unspecified)	none (no result: MRP resist rev, CD11b adhes inh, CD11b adhes enh)
CC(C)(C)C1CCC2(CC1)C(C#N)=C(SCC(=O)NC1CCCCC1)NC(=O)C2C#N (stereo unspecified)	Cav3 T inh -4.23
COCCCNC(c1ccccc1)c1ccncc1 (stereo unspecified)	none

Source: PubChem BioAssay
